Screening data deposited in PubChem BioAssay by several laboratories.
HTR5A ag: HTR5A agonists in luminescence cell assay, primary screen, counter-screen for OPRM1-OPRD1 heterodimer agonist project, full-deck HTS | cell-based | 340,000 compounds, 0.61% hits | activation, % at 9.3 µM; in the data active = activation mostly above about 9.5%, no sharp cut-off; inactive = mostly below about 7.6%
Target sequence (P47898 whole entry, looked up): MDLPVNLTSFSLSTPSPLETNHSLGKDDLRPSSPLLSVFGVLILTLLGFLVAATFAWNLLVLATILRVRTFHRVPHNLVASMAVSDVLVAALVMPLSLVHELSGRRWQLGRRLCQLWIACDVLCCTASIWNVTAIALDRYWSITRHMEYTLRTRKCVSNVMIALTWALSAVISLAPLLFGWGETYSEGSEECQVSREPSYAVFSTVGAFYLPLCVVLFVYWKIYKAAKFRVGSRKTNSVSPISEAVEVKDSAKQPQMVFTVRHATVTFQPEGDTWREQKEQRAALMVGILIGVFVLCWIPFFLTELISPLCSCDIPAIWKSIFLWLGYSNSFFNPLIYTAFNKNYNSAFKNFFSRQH
HTR5A inv ag: HTR5A inverse agonists in luminescence cell assay, primary screen, counter-screen for OPRM1-OPRD1 heterodimer inverse agonist project, full-deck HTS | 5-hydroxytryptamine receptor 5A (Homo sapiens), P47898 | HTR5A cell line, inverse agonism | inhibition, % at 9.3 µM | 340,000 compounds, 0.083% hits | AID 504634, 2011; in the data active = inhibition mostly above about 23%, no sharp cut-off; inactive = mostly below about 18%
MOR-DOR inv ag: inverse agonists of MOR-DOR heterodimerization, primary screen, cell-based, luminescence; Mu-type opioid receptor (Homo sapiens) + Delta-type opioid receptor (Homo sapiens), …; AID 504357, 2011; inhibition, % at 9.3 µM; 340,000 compounds, 0.21% hits; cell-based MOR-DOR heterodimer luminescence, inverse agonism; in the data active = inhibition above about 22%, passing the limit was not always enough
PolyA inhibitor: polyadenylation inhibitors in yeast reporter cells, primary screen, luminescence, S. cerevisiae; activity score, % at 12 µM; 300,000 compounds, 0.02% hits; S. cerevisiae SKY197-pL101 polyadenylation reporter, beta-gal luminescence; efflux-impaired pdr1/pdr3 knockout yeast; score 100 = 6 SD above DMSO;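 active = lowest replicate activity score at least 50, where 100 means six control SD above control mean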;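 note: yeast exposed to compound for 9 h at 30 °C; higher score means more reporter readthrough which indicates perturbed polyadenylation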
NALP1 inh: NALP1 inflammasome inhibitors in reconstituted yeast, colorimetric, S. cerevisiae, triplicate retest | inhibition, % at 10 µM | S. cerevisiae NALP1/ASC/caspase-1 growth, X-gal OD620, 72 h | AID 2071, 2009 | 280,000 compounds, 0.61% hits; in the data active = inhibition mostly above about 24%, no sharp cut-off; inactive = mostly below about 32%
MOR-DOR ag-1: agonists of OPRM1-OPRD1 heterodimerization, primary screen, cell-based, luminescence; 340,000 compounds, 0.3% hits; cells; activation, % at 9.3 µM
MOR-DOR ag-2: OPRM1-OPRD1 heterodimerization promoters, counter-screen for HTR5A agonist project, cell-based, luminescence. shares compounds with HTR5A ag. 800 compounds, 13% hits. activation, % at 9.3 µM. AID 504913, 2011. U2OS counter-screen cells, complementation luminescence, 3 h
HTR5A ag confirm: HTR5A agonists, retest of hits, confirmation, cell-based, luminescence. shares compounds with HTR5A ag. HTR5A agonist cell assay. activation, % at 9.3 µM. 800 compounds, 17% hits. AID 504915, 2011; in the data active = activation above about 17%
Numbers stand for hits; 0 = inactive; - = no result shown. Hits are enriched below; roughly 1.6% of the tested compounds scored in any of these assays. Cut-off read from the data, not from the text of the source, unless noted: active = activation above about 18%; inactive = the rest.

SMILES | HTR5A ag | HTR5A inv ag | MOR-DOR inv ag | PolyA inhibitor | NALP1 inh | MOR-DOR ag-1 | MOR-DOR ag-2 | HTR5A ag confirm
O=C(c1ccc(Cl)c(S(=O)(=O)N2CCCCCC2)c1)N1CCN(c2ccccn2)CC1 | 25 | 0 | 0 | 0 | 0 | 0 | 0 | 31
Cc1cccc(C(=O)NCC(=O)NCC2COc3ccccc3O2)c1 (stereo unspecified) | 0 | 0 | 0 | 0 | - | 0 | - | -
O=C(NCCc1c[nH]c2ccccc12)C(=O)NCC1OCCN1S(=O)(=O)c1ccccc1 (stereo unspecified) | 36 | 0 | 0 | 0 | 0 | 0 | 0 | 57
COc1ccc(C(CNc2ccc(C(F)(F)F)cn2)N(C)C)cc1OC (stereo unspecified) | 19 | 0 | 0 | 0 | 0 | 0 | 0 | 0
C=CCn1c(SCC(=O)NC(=O)NCc2ccco2)nc2sc(C)c(C)c2c1=O | 17 | 0 | 0 | 0 | 0 | 0 | 0 | 0
COc1cccc(-c2csc(N3CCN(C(=S)Nc4ccccc4)CC3)n2)c1 | 22 | 0 | 0 | 0 | 0 | 0 | 0 | 0
COc1ccc(NC(=O)Cc2nc3ccccc3[nH]2)cc1 | 28 | 0 | 0 | 0 | 0 | 0 | 0 | 19
COc1cc(O)c(C(CCN2CCCCC2)c2ccc(N(C)C)cc2)c(OC)c1 (stereo unspecified) | 26 | 0 | 0 | 0 | 0 | 0 | 45 | 0
CCOC(=O)N1CCN(c2c(NCCCN(C)c3ccccc3)c(=O)c2=O)CC1 | 0 | 0 | 0 | 0 | 0 | 0 | - | -
Cc1ccc(S(=O)(=O)N2CCCOC2CNC(=O)C(=O)NCCc2c[nH]c3ccccc23)cc1 (stereo unspecified) | 30 | 0 | 0 | 0 | 0 | 0 | 0 | 26
O=C(NC1CCCCC1)C(c1ccccn1)N(C(=O)c1csnn1)C1CCCCC1 (stereo unspecified) | 0 | 0 | 0 | 0 | 0 | 0 | - | -
COc1ccc2[nH]c(C)c(CCNC(=S)Nc3cc(C)cc(C)c3)c2c1 | 20 | 0 | 0 | 0 | 0 | 0 | 0 | 0
COc1ccccc1NC(=O)CSc1nnc(CCC(=O)Nc2ccccc2F)n1C | 0 | 0 | 0 | 0 | - | 0 | - | -
O=C(NC(=S)Nc1ccccc1F)c1ccc(Br)o1 | 0 | 0 | 0 | 0 | 0 | 0 | - | -
CC(C)Oc1ccc(C(=O)Nc2ccc(N3CCCC3)cc2)cc1 | 17 | 0 | 0 | 0 | 0 | 0 | 0 | 0
O=C1C2CCCN2C(c2ccccc2)N1c1cccc(Cl)c1 (stereo unspecified) | 0 | 0 | 0 | 0 | 0 | 0 | - | -
Cc1cccc(NC(=S)NC(C)CCc2ccccc2)c1 (stereo unspecified) | 0 | 0 | 0 | 0 | 0 | 0 | - | -
CCOc1cc(C(=O)N/N=C/c2ccoc2)cc(OCC)c1OCC | 0 | 0 | 0 | - | 0 | 0 | - | -
COc1ccc(NC(=O)C(=O)NCCO)cc1Cl | 15 | 0 | 0 | 0 | 0 | 0 | 0 | 0
COc1cc(CSc2nc(-c3ccccc3)cc(=O)[nH]2)cc(OC)c1 | 0 | 0 | 0 | 0 | 0 | 0 | - | -
COc1ccc2[nH]cc(CCNC(=O)Cc3ccc(Cl)cc3)c2c1 | 17 | 0 | 0 | 0 | 0 | 0 | 0 | 37
NC(=O)c1cc([N+](=O)[O-])ccc1NCc1cnccn1 | 22 | 0 | 0 | - | - | 0 | 0 | 0
CCOC(=O)C1(CCOc2ccccc2)CCN(Cc2ccccc2O)CC1 | 0 | 0 | 0 | 0 | - | 0 | - | -
CN(C)c1cccc(NC(=O)Cc2ccc(F)cc2)c1 | 18 | 0 | 0 | 0 | 0 | 0 | 0 | 0
COc1ccc2[nH]cc(CCNS(=O)(=O)Cc3ccccc3)c2c1 | 22 | 0 | 0 | 0 | 0 | 0 | 0 | 0
